# Results published in PubChem BioAssay AID2158 (National Center for Advancing Translational Sciences (NCATS), 2009).
# “And” between values parts separate entries of the source, which are not always exact repeats. Identical values can stand only once. Inconclusive results are not listed. The source made the active and inactive calls. Calls come from the whole dose curve; as a rule, active = well fitted inhibition curve with a large enough effect; inconclusive = small, poorly fitted or top-dose-only effect; inactive = no such curve, though single readings can be large or run the other way.
# Molecular target: Cruzipain (Trypanosoma cruzi) (UniProt P25779)
# Sequence (P25779 123-467 limits assumed): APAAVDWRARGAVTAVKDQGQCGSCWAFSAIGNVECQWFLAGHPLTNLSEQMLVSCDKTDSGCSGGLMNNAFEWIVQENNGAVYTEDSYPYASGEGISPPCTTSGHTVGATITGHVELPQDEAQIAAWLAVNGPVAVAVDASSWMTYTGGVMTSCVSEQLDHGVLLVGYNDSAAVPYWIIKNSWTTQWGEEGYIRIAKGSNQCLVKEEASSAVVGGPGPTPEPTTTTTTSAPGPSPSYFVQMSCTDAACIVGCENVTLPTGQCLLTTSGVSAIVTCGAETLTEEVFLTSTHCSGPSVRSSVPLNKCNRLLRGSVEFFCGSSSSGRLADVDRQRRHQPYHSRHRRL
# Test: Confirmation qHTS Assay for Inhibitors of Cruzain; note: nearly all actives have a fitted effect of over 40% in size;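 for activity change, negative = inhibition: plate controls were uninhibited enzyme control for no effect and buffer wells lacking enzyme for full effect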
# Details: purified cruzain, Z-FR-AMC fluorescence, 0.01% Triton
# Outline: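 Reaction progress from the 60 s rise in AMC fluorescence (ex 360, em 450 nm) after adding 2 uM Z-FR-AMC. Before this, 1.5 nM cruzain sat 15 min at room temperature with compound in pH 5.5 acetate buffer with 5 mM DTT and 0.01% Triton X-100.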
# Potency is the fitted concentration of half-maximal effect.
Compound,Potency,"activity change, negative = inhibition"
Cc1ccc(-c2c3c(=O)n(C)c(=O)n(C)c3cn2-n2cnnc2)cc1,25.1 µM (active),
CCN(Cc1ccccc1)c1nc2c(S(=O)(=O)c3ccccc3)nnn2c2ccc(Cl)cc12,,-6.48% (inactive)
O=C(NCCCc1nc2ccccc2n1CCCCOc1ccccc1)C1CCCCC1,,-23.8% (inactive)
CCCCNC(=O)c1ccc2nc(-c3cccs3)c(-c3cccs3)nc2c1,,-3.05% (inactive)
N#Cc1ccc(NC(=O)COC(=O)CNC(=O)C2CCCCC2)cc1,14.1 µM (active),
Cc1ccc(C)c(-c2csc(-c3c(N)c(C(=O)c4ccc5c(c4)OCO5)n4ccccc34)n2)c1,,-1.82% (inactive)
Cc1ccccc1C(=O)NCC(=O)OC(C(=O)Nc1cc(C(F)(F)F)ccc1Cl)c1ccccc1 (stereo not drawn),12.6 µM (active),
CCNc1nc(C#N)nc2c1ncn2-c1cccc(Cl)c1,0.0631 µM (active),
c1ccc(CN(Cc2ccccc2)Cc2nnc(-c3cc4ccccc4[nH]3)s2)cc1,,-2.53% (inactive)
CC(C)(C)OC(=O)NCC(=O)NNC(=O)c1cc2ccccc2[nH]1,,-2.11% (inactive)
COc1ccc(NC(=O)C(OC(=O)CNC(=O)c2ccccc2)c2ccccc2)c(C)c1 (stereo not drawn),8.91 µM (active),
N#Cc1nc(N(c2ccccc2)c2ccccc2)nc(-n2cccc2)n1,2.51 µM (active),
N#Cc1nc(Nc2ccc(Br)cc2)nc(NC2CCCC2)n1,0.501 µM (active),
Cc1ccc(OCCn2c(CCNC(=O)C3CCCCC3)nc3ccccc32)cc1,0.1 µM (active),
COC(=O)CCC(C)C1CCC2C3CC[C@H]4CC(O)CC[C@@]4(C)C3CC(O)[C@]12C (stereo partly drawn),,-8.27% (inactive)
O=[N+]([O-])c1ccccc1S(=O)(=O)NCC1CCC(CNCC2CCc3ccccc3C2)CC1 (stereo not drawn),,-5.24% (inactive)
O=C(CNC(=O)c1ccc(Cl)cc1)OC(C(=O)Nc1cc(C(F)(F)F)ccc1Cl)c1ccccc1 (stereo not drawn),10 µM (active),
CC(C)C[C@H](N)c1nnc(S(=O)(=O)Cc2cccc(F)c2)o1,15.8 µM (active),
O=C(Nc1nc(-c2ccc(S(=O)(=O)N3CCCCCC3)cc2)cs1)c1cccs1,,-3.12% (inactive)

Compound,Potency,"activity change, negative = inhibition"
O=C(CNC(=O)c1ccc2n[nH]nc2c1)OC(C(=O)Nc1cc(C(F)(F)F)ccc1Cl)c1ccccc1 (stereo not drawn),14.1 µM (active),
COc1ccc(/C=C/C(=O)Nc2ccc(-n3nncc3-c3ccc(Br)cc3)cc2)cc1OC,12.6 µM (active),
N#Cc1nc(N2CCCCC2)nc(N2CCOCC2)n1,2.82 µM (active),
Cc1cccc(C(=O)NCC(=O)OC(C(=O)Nc2cc(C(F)(F)F)ccc2Cl)c2ccccc2)c1 (stereo not drawn),7.94 µM (active),
Cn1c(=O)c2c(-c3ccccc3)n(-n3cnnc3)cc2n(C)c1=O,22.4 µM (active),
CC(C)(C)OC(=O)Cc1nnc(-c2nc3ccccc3[nH]2)o1,,-0.371% (inactive)
O=C(CNC(=O)C1CCCC1)OC(C(=O)Nc1cc(C(F)(F)F)ccc1Cl)c1ccccc1 (stereo not drawn),7.94 µM (active),
Cc1ccccc1Nc1nc(C#N)nc(NC2CCCC2)n1,0.708 µM (active),
COc1ccc(C)cc1NC(=O)C(OC(=O)CNC(=O)c1ccccc1)c1ccccc1 (stereo not drawn),8.91 µM (active),
O=C(NCCc1nc2ccccc2n1CCCCOc1ccccc1)C1CCCCC1,0.562 µM (active),
CCn1cnc2c(Nc3cc(F)cc(F)c3)nc(C(=O)COc3c(F)c(F)cc(F)c3F)nc21,,-8.99% (inactive)
Cc1cccc(Nc2nc(C#N)nc(NC3CCCC3)n2)c1,0.126 µM (active),
Cc1ccc2cc(CN(Cc3ccco3)Cc3nnnn3Cc3ccco3)c(=O)[nH]c2c1,,-10.1% (inactive)
O=C(Cc1nnc(CNC(=O)c2ccccc2)o1)Nc1cc(C(F)(F)F)ccc1Cl,,-8.68% (inactive)
CN(C)c1nc(C#N)nc(N2CCOCC2)n1,10 µM (active) and 8.91 µM (active),
O=C(COC(=O)CNC(=O)c1ccccc1)Nc1ccccc1Cl,11.2 µM (active),
O=C(NCCO)c1ccc2nc(-c3ccco3)c(-c3ccco3)nc2c1,14.1 µM (active),
O=C(NNC(=O)c1nc2ccccc2[nH]1)OCc1ccccc1,,-7.65% (inactive)
O=C(CNC(=O)c1ccncc1)OC(C(=O)Nc1cc(C(F)(F)F)ccc1Cl)c1ccccc1 (stereo not drawn),25.1 µM (active),
